Bioassay records deposited in PubChem BioAssay by several laboratories.
Compounds with a hit are over-represented: about 2.8% of the library has one in this group of screens.
SENP8 block-1: blocks the human protease SENP8; purified SENP8, Z-RLRGG-aminoluciferin cleavage, luminescence; inhibition, % at 10 µM; actives 1.2% (n = 330,000); AID 2540; in the data active means inhibition above about 50%
SENP7 block: inhibitors of human SENP7 protease | Q9BQF6 | recombinant SENP7, Z-RLRGG-aminoluciferin luminescence, 40 min | inhibition, % at 5 µM | actives 1.5% (n = 330,000);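 active means inhibition above about 50% at the single test dose, limit read from the data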;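 further: plate controls were DMSO with enzyme for no effect and no enzyme buffer wells for full effect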
Target sequence (Q9BQF6 706-1050 limits assumed): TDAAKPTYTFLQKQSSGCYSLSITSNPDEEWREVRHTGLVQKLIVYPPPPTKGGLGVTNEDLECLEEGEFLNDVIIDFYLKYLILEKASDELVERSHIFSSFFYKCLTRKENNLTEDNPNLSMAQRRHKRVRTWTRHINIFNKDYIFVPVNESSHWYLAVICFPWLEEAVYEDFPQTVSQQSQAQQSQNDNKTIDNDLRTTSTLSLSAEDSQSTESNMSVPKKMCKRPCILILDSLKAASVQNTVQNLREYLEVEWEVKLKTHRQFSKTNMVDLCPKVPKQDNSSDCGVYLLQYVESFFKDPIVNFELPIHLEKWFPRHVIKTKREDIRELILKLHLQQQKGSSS
SENP8 block-2: SENP8 (human) protease inhibition; recombinant SENP8, Nedd8 substrate fluorescence; Q96LD8; AID 602440; inhibition, % at 20 µM; actives 0.64% (n = 360,000); in the data active means inhibition mostly above about 40%, no sharp cut-off; inactive means mostly below about 27%
SENP6 block: blocks the human protease SENP6; Q9GZR1; inhibition, % at 10 µM; actives 1.8% (n = 330,000); Recombinant SENP6 catalytic domain, aminoluciferin luminescence;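 active means inhibition above about 50% at the single tested dose, limit read from the data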;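 further: plate controls were DMSO wells with enzyme for no effect and DMSO wells lacking enzyme for full effect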
HSP90 inh: inhibitors of HSP90 luciferase refolding in rabbit reticulocyte lysate. luciferase refolding luminescence, 3 h. inhibition, % at 5.6 µM. actives 0.91% (n = 290,000);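 active means inhibition above the screen-wide mean plus 3 SD, computed separately per campaign, cut at about 16% in these data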;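 further: 0% = DMSO wells and 100% = 60 µM geldanamycin wells; inhibitors lower the luminescence because luciferase stays unfolded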
SENP8 conf: confirmation of human SENP8 protease inhibitors | shares compounds with SENP8 block-2 | inhibition, % at 25 µM | actives 15% (n = 1,400) | purified SENP8, Nedd8-AMC/pro-Nedd8 cleavage fluorescence, 30 min; in the data active means inhibition mostly above about 39%, no sharp cut-off; inactive means mostly below about 34%
* marks the source's active call; other numbers are inactive results; / = no result shown.

SMILES	SENP8 block-1	SENP7 block	SENP8 block-2	SENP6 block	HSP90 inh	SENP8 conf
O=C(Cc1ccccc1)Oc1ccc(N2C(=O)C3CCCCC3C2=O)cc1 (stereo not drawn)	3	3	7	-4	1	/
O=c1ccc2c(O)c3ccoc3cc2o1	-15	-10	48*	-1	/	4
Cc1ccc(NC(=O)[C@@H](NC(=O)N2C[C@H]3C[C@@H](C2)c2cccc(=O)n2C3)C(C)C)cc1	1	-7	56*	-11	6	17
OCCNc1c2c(nc3ccccc13)CCCC2	-9	-1	29	0	0	/
O=C1NC(=O)C(=Cc2coc3ccccc3c2=O)C(=O)N1	-4	16	-34	8	6	/
COC1C(OC(=O)c2ccc(C)[nH]2)C(O)C(Oc2ccc3c(O)c(NC(=O)c4ccc(O)c(CC=C(C)C)c4)c(=O)oc3c2Cl)OC1(C)C (stereo not drawn)	23	-4	40*	24	-4	0
COc1cccc(OC)c1CN1CCCC(C(=O)c2cccc(Cl)c2)C1 (stereo not drawn)	8	4	10	-2	-2	/
O=C1NCN(c2ccccc2)C12CCN(C(c1nnnn1C1CCCCC1)C1CC1)CC2 (stereo not drawn)	/	/	28	/	/	/
O=C(Nc1ccc(Cl)cc1)N1CC2CC(C1)c1cccc(=O)n1C2 (stereo not drawn)	-9	16	1	-5	1	/
COc1cc(C2c3cc(O)c(OC)cc3CC3C(=O)OCC32)ccc1O (stereo not drawn)	/	/	44*	/	/	5
COC(=O)C1=CO[C@H](C)[C@H]2CN3CC[C@@]4(C(=O)Nc5ccccc54)[C@@H]3C[C@H]12	-13	-24	17	-14	/	/
O=c1[nH]c(=S)[nH]c(O)c1N=Nc1cc2c(cc1[N+](=O)[O-])OCO2	10	4	42*	13	2	20
O=C1NC(=O)C(Cc2ccccc2)(Cc2ccccc2)C(=O)N1	/	/	15	/	/	/
Nc1c([N+](=O)[O-])cc(F)c(N2CCNCC2)c1Br	-2	0	44*	-9	1	7
O=C(CCc1ccccc1)N1Cc2cc(-c3ccccc3)ccc2-n2nncc2C1	/	/	-4	/	/	/
